Records with an inconclusive call do not appear. Where a call stands in place of a potency, no number is given. Where a structure was tested more than once in an assay, its records may differ in their call. Active and inactive are the calls of the source. Unless noted, calls come from the whole dose curve; as a rule, active = well fitted curve in the direction sought with a large enough effect in the repeat runs; inconclusive = weak or mixed curves; inactive = no such curve, though single readings can be large; an effect the other way counts as inactive or inconclusive.
How the values were obtained:
[1] = qHTS assay to identify small molecule antagonists of the peroxisome proliferator-activated receptor delta (PPARd) signaling pathway - cell viability counter screen (AID 743213); note: nearly all actives have a fitted effect of over 50% in size; note: potency is the fitted concentration of half-maximal effect
How it was run: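 HEK293H PPARd UAS-bla cells, 5 h pre-incubation, compound + L165041 300 nM final, 17 h 37 C; B/G FRET substrate 2 h RT; then CellTiter-Glo 30 min RT, luminescence.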

[2] = biological target: Peroxisome proliferator-activated receptor delta (Homo sapiens) (UniProt Q03181); experiment: qHTS assay to identify small molecule antagonists of the peroxisome proliferator-activated receptor delta (PPARd) signaling pathway (AID 743215; active = well fitted inhibition curve with a large enough effect in the signal ratio in the repeat runs, not every such curve was filed as active; the % refers to the signal ratio;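 note: cells stimulated with agonist L165041 at 300 nM final during compound exposure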; note: potency is the fitted concentration of half-maximal effect)
How it was run: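 Inhibition of L165041-driven (300 nM final) PPARd signaling is scored in HEK293H UAS-bla cells. Exposure lasts 17 h at 37 C; beta-lactamase activity is then read by FRET substrate fluorescence after 2 h at room temperature.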

[3] = qHTS assay to identify small molecule agonists of the farnesoid-X-receptor (FXR) signaling pathway - cell viability counter screen (AID 743218); note: nearly all actives have a fitted effect of over 45% in size; note: potency is the fitted concentration of half-maximal effect
How it was run: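 Cytotoxicity counter-screen run in parallel, same wells: FXR-UAS-bla HEK 293T cells dosed 16 h at 37 C, viability read by CellTiter-Glo luminescence after 30 min at room temperature.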

[4] = qHTS assay to identify small molecule antagonists of the farnesoid-X-receptor (FXR) signaling pathway - cell viability counter screen (AID 743221; active = well fitted cell-killing curve with a large enough effect in the repeat runs, not every such curve was filed as active; note: nearly all actives have a fitted effect of over 50% in size; note: potency is the fitted concentration of half-maximal effect)
How it was run: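 FXR-UAS-bla HEK 293T cells were treated with test compounds plus chenodeoxycholic acid (50 uM final) for 16 h at 37 C. Cell viability in the same wells was then read as CellTiter-Glo luminescence after 30 min at room temperature.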

[5] = biological target: Vitamin D3 receptor (Homo sapiens) (UniProt P11473); experiment: qHTS assay to identify small molecule agonists of the vitamin D receptor (VDR) signaling pathway (AID 743222; calls by dose curve)
How it was run: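 Quantitative HTS agonist-mode screen: compounds in DMSO were pin-transferred onto VDR-bla cells and incubated 16 h at 37C, 5% CO2. Reporter activity was detected with LiveBLAzer B/G FRET substrate after 2 h at room temperature.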

[6] = biological target: Vitamin D3 receptor (Homo sapiens) (UniProt P11473); experiment: qHTS assay to identify small molecule antagonists of the vitamin D receptor (VDR) signaling pathway (AID 743223; active = well fitted inhibition curve with a large enough effect in the signal ratio in the repeat runs, not every such curve was filed as active; the % refers to the signal ratio)
How it was run: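 VDR-bla cells were plated, incubated 4 h at 37C, then given compound and 1alpha,25-dihydroxyvitamin D3 (3 nM final). After 16 h at 37C, LiveBLAzer B/G FRET substrate was added for 2 h at room temperature and fluorescence read.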

[7] = qHTS assay to identify small molecule agonists of the vitamin D receptor (VDR) signaling pathway - cell viability counter screen (AID 743224); note: nearly all actives have a fitted effect of over 50% in size; note: potency is the fitted concentration of half-maximal effect
How it was run: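 Viability is measured in the same wells as the VDR-bla reporter assay: after 16 h compound treatment and 2 h substrate loading, CellTiter-Glo is added and luminescence read 30 min later.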

[8] = biological target: Bile acid receptor (Homo sapiens) (UniProt Q96RI1); experiment: qHTS assay to identify small molecule antagonists of the farnesoid-X-receptor (FXR) signaling pathway (AID 743217; active = well fitted inhibition curve with a large enough effect in the signal ratio in the repeat runs, not every such curve was filed as active; the % refers to the signal ratio)
How it was run: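 Antagonist mode against 50 uM (final) chenodeoxycholic acid stimulation in FXR-bla HEK 293T cells, 16 h at 37 °C. Inhibition detected as reduced beta-lactamase activity via LiveBLAzer B/G FRET fluorescence after 2 h at room temperature.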

[9] = biological target: Bile acid receptor (Homo sapiens) (UniProt Q96RI1); experiment: qHTS assay to identify small molecule agonists of the farnesoid-X-receptor (FXR) signaling pathway (AID 743220; active = well fitted activation curve with a large enough effect in the signal ratio in the repeat runs, not every such curve was filed as active; the % refers to the signal ratio)
How it was run: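 Beta-lactamase reporter under UAS control in GeneBLAzer FXR HEK 293T cells (5000/well) measured with LiveBLAzer FRET substrate after 2 h at room temperature. Compound exposure lasted 16 h at 37C.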

Peroxisome proliferator-activated receptor delta (Homo sapiens), sequence (Q03181 whole entry, looked up): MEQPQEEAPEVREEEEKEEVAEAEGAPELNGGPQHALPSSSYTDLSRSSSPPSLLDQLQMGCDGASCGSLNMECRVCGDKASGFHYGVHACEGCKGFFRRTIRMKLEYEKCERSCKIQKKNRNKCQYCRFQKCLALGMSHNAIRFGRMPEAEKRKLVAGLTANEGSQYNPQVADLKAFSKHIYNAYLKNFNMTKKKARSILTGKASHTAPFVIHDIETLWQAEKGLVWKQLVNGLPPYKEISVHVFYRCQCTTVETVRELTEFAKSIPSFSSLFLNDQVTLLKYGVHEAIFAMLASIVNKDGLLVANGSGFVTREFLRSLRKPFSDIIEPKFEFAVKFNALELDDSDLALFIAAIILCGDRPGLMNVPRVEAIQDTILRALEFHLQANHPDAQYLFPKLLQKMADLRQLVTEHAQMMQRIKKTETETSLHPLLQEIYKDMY
Bile acid receptor (Homo sapiens), sequence (Q96RI1 whole entry, looked up): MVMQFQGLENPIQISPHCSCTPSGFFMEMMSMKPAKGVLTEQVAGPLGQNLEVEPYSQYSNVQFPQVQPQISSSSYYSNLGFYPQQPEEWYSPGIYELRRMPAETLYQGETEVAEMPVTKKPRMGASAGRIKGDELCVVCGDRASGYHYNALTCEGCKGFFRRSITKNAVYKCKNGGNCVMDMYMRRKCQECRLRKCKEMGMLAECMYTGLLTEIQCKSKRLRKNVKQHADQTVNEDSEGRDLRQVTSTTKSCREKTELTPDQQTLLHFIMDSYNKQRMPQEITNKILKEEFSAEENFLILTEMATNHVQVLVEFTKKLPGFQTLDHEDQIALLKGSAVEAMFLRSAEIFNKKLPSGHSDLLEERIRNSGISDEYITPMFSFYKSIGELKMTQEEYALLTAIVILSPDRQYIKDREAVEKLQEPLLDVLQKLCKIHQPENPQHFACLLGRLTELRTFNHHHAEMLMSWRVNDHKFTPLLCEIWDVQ
Vitamin D3 receptor (Homo sapiens), sequence (P11473 whole entry, looked up): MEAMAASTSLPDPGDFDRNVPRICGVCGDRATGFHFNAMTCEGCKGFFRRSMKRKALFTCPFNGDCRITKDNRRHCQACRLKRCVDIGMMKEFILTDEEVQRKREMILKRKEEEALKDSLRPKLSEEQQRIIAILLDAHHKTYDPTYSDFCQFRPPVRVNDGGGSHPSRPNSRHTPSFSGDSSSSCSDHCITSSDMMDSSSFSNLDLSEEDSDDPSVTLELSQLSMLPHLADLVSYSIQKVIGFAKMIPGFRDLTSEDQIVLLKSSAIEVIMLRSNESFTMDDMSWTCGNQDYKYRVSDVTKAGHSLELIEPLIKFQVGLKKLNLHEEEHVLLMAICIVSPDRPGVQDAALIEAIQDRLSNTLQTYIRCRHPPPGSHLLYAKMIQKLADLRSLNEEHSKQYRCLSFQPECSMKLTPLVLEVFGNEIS

| SMILES | Potency [1] | Potency [2] | Potency [3] | Potency [4] | outcome [5] | outcome [6] | Potency [7] | Potency [8] | outcome [9] |
| --- | --- | --- | --- | --- | --- | --- | --- | --- | --- |
| c1ccc(CN2CCNCC2)cc1 | inactive | inactive | inactive | inactive | inactive | inactive | inactive | – | – |
| CCCCCCCCOC(=O)c1ccc(C(=O)OCCCCCCCC)c(C(=O)OCCCCCCCC)c1 | inactive | inactive | inactive | – | – | – | inactive | inactive | inactive |
| CC1(C)CCC(Cc2ccc(Cl)cc2)C1(O)Cn1cncn1 (stereo not drawn) | inactive | inactive | inactive | inactive | inactive | inactive | – | inactive | inactive |
| CC/C(=N\OC/C=C/Cl)C1=C(O)CC(C2CCOCC2)CC1=O (stereo not drawn) | inactive | inactive | inactive | inactive | inactive | – | inactive | – | – |
| O=C(O)C(F)(F)C(F)(F)C(F)(F)C(F)(F)C(F)(F)C(F)(F)C(F)(F)C(F)(F)C(F)(F)C(F)(F)F | inactive | – | inactive | inactive | inactive | inactive | inactive | inactive | inactive |
| IC(I)=C(I)I | 12.3 µM (active) | 15.5 µM (active) | 12.3 µM (active) | – | – | – | 11 µM (active) | – | – |
| CCCN(CC1CC1)c1c([N+](=O)[O-])cc(C(F)(F)F)cc1[N+](=O)[O-] | inactive | inactive | inactive | inactive | – | – | inactive | inactive | inactive |
| CCCCCC[N+](=O)[O-] | inactive | – | inactive | inactive | inactive | – | inactive | inactive | inactive |
| [O-][Cl+]O | inactive | inactive | inactive | inactive | inactive | inactive | – | – | – |
| C=CC(=O)OC | inactive | – | inactive | inactive | inactive | – | inactive | inactive | inactive |
| c1ccc(C2CC2)c(OCC2=NCCN2)c1 | inactive | inactive | inactive | inactive | inactive | – | inactive | – | – |
| N#CCC#N | inactive | inactive | inactive | inactive | inactive | – | – | – | – |
| Clc1cc(C(Cl)(Cl)Cl)cnc1Cl | inactive | inactive | inactive | inactive | inactive | inactive | inactive | inactive | inactive |
| Cc1ccccc1CCl | inactive | inactive | inactive | inactive | inactive | – | – | – | – |
| C=CCOC(C)=O | inactive | – | inactive | inactive | inactive | inactive | inactive | inactive | inactive |
| CC(c1ccc(O)cc1)(c1ccc(O)cc1)c1ccc(O)cc1 | inactive | 4.9 µM (active) | – | inactive | inactive | – | – | – | – |
| O=[Se]=O | inactive | – | inactive | inactive | inactive | inactive | inactive | inactive | inactive |
| O=C1NCN(c2ccccc2)C12CCN(CCCOc1ccc(F)cc1)CC2 | inactive | inactive | – | inactive | inactive | – | – | – | inactive |
| Clc1cccc2ccccc12 | inactive | inactive | inactive | – | inactive | – | inactive | – | – |
| ClC=C(Cl)Cl | inactive | inactive | – | inactive | – | – | inactive | inactive | inactive |
| Cc1c(F)c(F)c(COC(=O)C2C(/C=C(\Cl)C(F)(F)F)C2(C)C)c(F)c1F (stereo not drawn) | – | inactive | inactive | inactive | inactive | inactive | inactive | – | inactive |
| C=COC(C)=O | inactive | – | inactive | inactive | inactive | – | inactive | – | – |
| O=C(NCc1cccnc1)Nc1ccc([N+](=O)[O-])cc1 | inactive | – | inactive | inactive | – | – | inactive | – | – |
| CC(C)O.CC(C)O.OCCN(CCO)CCO.OCCN(CCO)CCO.[Ti] | inactive | – | inactive | inactive | – | – | inactive | – | – |
| [CH3][Sn]([CH3])([Cl])[Cl] | inactive | – | 55.9 µM (active) and inactive | 55.9 µM (active) and inactive | inactive | inactive | – | – | – |
| N#C/C(N)=C(/N)C#N | – | inactive | inactive | inactive | inactive | – | – | inactive | inactive |

Reference: PubChem BioAssay (Tox21)
